# Laboratory results as given in the supplement of paper PMC4022240.
# ± gives the standard deviation.
# T1: HaloTag-ATRX ADD domain (163-292)
# T1 chain: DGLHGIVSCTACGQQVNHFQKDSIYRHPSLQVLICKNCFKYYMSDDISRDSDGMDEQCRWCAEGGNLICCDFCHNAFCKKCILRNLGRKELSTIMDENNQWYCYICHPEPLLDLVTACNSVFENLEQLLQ
# Experiments:
# Assay in all cases: peptide microarray binding signal (635 nm), min-max normalized on array (fraction of array maximum); higher = stronger binding
# Details in all cases: peptide region: H3 11-23
# [1] = molecular target: T1, HaloTag-ATRX ADD domain (163-292)
# How it was run: (§1)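 An Axon GenePix 4000B scanned the arrays at 635 nm for signal and at 532 nm to catch misprints. Those arrays held histone 13-mer peptide–cellulose conjugates printed in triplicate on nitrocellulose with a Cy3 tracer, blocked overnight at 4°C and probed for 1 h at 4°C with biotin-labelled HaloTag reader fusions (10 nM to 1 μM) plus streptavidin-Alexa Fluor 647 or with rabbit histone antibodies (1:10,000 to 1:2,000) plus anti-rabbit Alexa 647. Each binding signal is a triplicate-spot mean intensity, scaled min-max within its library.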
# [2] = molecular target: HaloTag-ING2 PHD (mouse Ing2 200-280)
# How it was run: as §1
# [3] = molecular target: anti-H3K4me3 antibody ab8580
# How it was run: as §1
# [4] = molecular target: anti-H3K9me3 antibody ab8898
# How it was run: as §1
# [5] = peptide modifications: H3R17me1 H3K18ac, binder concentration: 1:2,000 dilution
# [6] = peptide modifications: H3R17me1 H3K18ac, binder concentration: 1:10,000 dilution
# [7] = peptide modifications: H3R17cit, binder concentration: 1:2,000 dilution
# [8] = peptide modifications: H3R17cit, binder concentration: 1:10,000 dilution
# [9] = peptide modifications: H3R17me1 H3K18me3, binder concentration: 1:2,000 dilution
# [10] = peptide modifications: H3R17me1 H3K18me3, binder concentration: 1:10,000 dilution
# [11] = peptide modifications: H3R17me2a H3K18ac, binder concentration: 1:2,000 dilution
# [12] = peptide modifications: H3R17me2a H3K18ac, binder concentration: 1:10,000 dilution
# [13] = peptide modifications: H3R17cit H3K18me3, binder concentration: 1:2,000 dilution
# [14] = peptide modifications: H3R17cit H3K18me3, binder concentration: 1:10,000 dilution
# [15] = peptide modifications: H3R17me1, binder concentration: 1:2,000 dilution
# [16] = peptide modifications: H3R17me1, binder concentration: 1:10,000 dilution
# [17] = peptide modifications: H3R17me1 H3K18me1, binder concentration: 1:2,000 dilution
# [18] = peptide modifications: H3R17me1 H3K18me1, binder concentration: 1:10,000 dilution
# [19] = peptide modifications: H3R17me1 H3K18me2, binder concentration: 1:2,000 dilution
# [20] = peptide modifications: H3R17me1 H3K18me2, binder concentration: 1:10,000 dilution
# [21] = peptide modifications: H3R17cit H3K18me1, binder concentration: 1:2,000 dilution
# [22] = peptide modifications: H3R17cit H3K18me1, binder concentration: 1:10,000 dilution
# [23] = peptide modifications: H3R17cit H3K18me2, binder concentration: 1:2,000 dilution
# [24] = peptide modifications: H3R17cit H3K18me2, binder concentration: 1:10,000 dilution
binder,measurement,setting,value
TGGKAPRKQLATK [H3 11-23 T G G K A P Rme Kac Q L A T K],peptide microarray binding signal,"[1]; peptide modifications: H3R17me1 H3K18ac, binder concentration: 50 nM",0.00715 ± 0.00026
same,peptide microarray binding signal,"[1]; peptide modifications: H3R17me1 H3K18ac, binder concentration: 500 nM",0.0141 ± 0.00063
same,peptide microarray binding signal,"[2]; peptide modifications: H3R17me1 H3K18ac, binder concentration: 10 nM",0.00931 ± 0.0014
same,peptide microarray binding signal,"[2]; peptide modifications: H3R17me1 H3K18ac, binder concentration: 100 nM",0.0197 ± 0.0049
same,peptide microarray binding signal,[3]; [5],0.00513 ± 0.00068
same,peptide microarray binding signal,[3]; [6],0.0149 ± 0.004
same,peptide microarray binding signal,[4]; [5],0.001208 ± 9.1e-06
same,peptide microarray binding signal,[4]; [6],0.00121 ± 3.2e-05
TGGKAPRKQLATK [H3 11-23 T G G K A P Rcit K Q L A T K],peptide microarray binding signal,"[1]; peptide modifications: H3R17cit, binder concentration: 50 nM",0.00364 ± 6.7e-05
same,peptide microarray binding signal,"[1]; peptide modifications: H3R17cit, binder concentration: 500 nM",0.0192 ± 0.00046
same,peptide microarray binding signal,"[2]; peptide modifications: H3R17cit, binder concentration: 10 nM",0.00794 ± 0.00039
same,peptide microarray binding signal,"[2]; peptide modifications: H3R17cit, binder concentration: 100 nM",0.0168 ± 0.0043
same,peptide microarray binding signal,[3]; [7],0.000302 ± 4.1e-05
same,peptide microarray binding signal,[3]; [8],0.00148 ± 0.00015
same,peptide microarray binding signal,[4]; [7],0.00122 ± 4.2e-05
same,peptide microarray binding signal,[4]; [8],0.0015 ± 6.7e-05
TGGKAPRKQLATK [H3 11-23 T G G K A P Rme Kme3 Q L A T K],peptide microarray binding signal,"[1]; peptide modifications: H3R17me1 H3K18me3, binder concentration: 50 nM",0.0105 ± 0.00069
same,peptide microarray binding signal,"[1]; peptide modifications: H3R17me1 H3K18me3, binder concentration: 500 nM",0.0187 ± 0.002
same,peptide microarray binding signal,"[2]; peptide modifications: H3R17me1 H3K18me3, binder concentration: 10 nM",0.00901 ± 0.00033
same,peptide microarray binding signal,"[2]; peptide modifications: H3R17me1 H3K18me3, binder concentration: 100 nM",0.014 ± 0.0016
same,peptide microarray binding signal,[3]; [9],0.468 ± 0.19
same,peptide microarray binding signal,[3]; [10],0.29 ± 0.07
same,peptide microarray binding signal,[4]; [9],0.0548 ± 0.023
same,peptide microarray binding signal,[4]; [10],0.0168 ± 0.0037
TGGKAPRKQLATK [H3 11-23 T G G K A P Rme2a Kac Q L A T K],peptide microarray binding signal,"[1]; peptide modifications: H3R17me2a H3K18ac, binder concentration: 50 nM",0.00671 ± 0.00026
same,peptide microarray binding signal,"[1]; peptide modifications: H3R17me2a H3K18ac, binder concentration: 500 nM",0.0144 ± 0.001
same,peptide microarray binding signal,"[2]; peptide modifications: H3R17me2a H3K18ac, binder concentration: 10 nM",0.00967 ± 0.00055
same,peptide microarray binding signal,"[2]; peptide modifications: H3R17me2a H3K18ac, binder concentration: 100 nM",0.0188 ± 0.0034
same,peptide microarray binding signal,[3]; [11],0.00549 ± 0.00049
same,peptide microarray binding signal,[3]; [12],0.0302 ± 0.033
same,peptide microarray binding signal,[4]; [11],0.00273 ± 0.00027
same,peptide microarray binding signal,[4]; [12],0.00427 ± 0.0013
TGGKAPRKQLATK [H3 11-23 T G G K A P Rcit Kme3 Q L A T K],peptide microarray binding signal,"[1]; peptide modifications: H3R17cit H3K18me3, binder concentration: 50 nM",0.00592 ± 0.00019
same,peptide microarray binding signal,"[1]; peptide modifications: H3R17cit H3K18me3, binder concentration: 500 nM",0.012 ± 0.00018
same,peptide microarray binding signal,"[2]; peptide modifications: H3R17cit H3K18me3, binder concentration: 10 nM",0.0112 ± 0.0014
same,peptide microarray binding signal,"[2]; peptide modifications: H3R17cit H3K18me3, binder concentration: 100 nM",0.0317 ± 0.0063
same,peptide microarray binding signal,[3]; [13],0.728 ± 0.052
same,peptide microarray binding signal,[3]; [14],0.45 ± 0.036
same,peptide microarray binding signal,[4]; [13],0.0249 ± 0.0032
same,peptide microarray binding signal,[4]; [14],0.0125 ± 0.0016
TGGKAPRKQLATK [H3 11-23 T G G K A P Rme K Q L A T K],peptide microarray binding signal,"[1]; peptide modifications: H3R17me1, binder concentration: 50 nM",0.0101 ± 0.00079
same,peptide microarray binding signal,"[1]; peptide modifications: H3R17me1, binder concentration: 500 nM",0.0274 ± 0.0035
same,peptide microarray binding signal,"[2]; peptide modifications: H3R17me1, binder concentration: 10 nM",0.00877 ± 0.0015
same,peptide microarray binding signal,"[2]; peptide modifications: H3R17me1, binder concentration: 100 nM",0.0348 ± 0.0049
same,peptide microarray binding signal,[3]; [15],0.00176 ± 7.5e-05
same,peptide microarray binding signal,[3]; [16],0.00103 ± 2.1e-05
same,peptide microarray binding signal,[4]; [15],0.00326 ± 7.1e-05
same,peptide microarray binding signal,[4]; [16],0.00265 ± 0.00014
TGGKAPRKQLATK [H3 11-23 T G G K A P Rme Kme Q L A T K],peptide microarray binding signal,"[1]; peptide modifications: H3R17me1 H3K18me1, binder concentration: 50 nM",0.009 ± 0.00036
same,peptide microarray binding signal,"[1]; peptide modifications: H3R17me1 H3K18me1, binder concentration: 500 nM",0.018 ± 0.0028
same,peptide microarray binding signal,"[2]; peptide modifications: H3R17me1 H3K18me1, binder concentration: 10 nM",0.0114 ± 0.001
same,peptide microarray binding signal,"[2]; peptide modifications: H3R17me1 H3K18me1, binder concentration: 100 nM",0.0208 ± 0.0062
same,peptide microarray binding signal,[3]; [17],0.00808 ± 0.0017
same,peptide microarray binding signal,[3]; [18],0.00622 ± 0.0014
same,peptide microarray binding signal,[4]; [17],0.0021 ± 0.00037
same,peptide microarray binding signal,[4]; [18],0.00161 ± 4.1e-05
TGGKAPRKQLATK [H3 11-23 T G G K A P Rme Kme2 Q L A T K],peptide microarray binding signal,"[1]; peptide modifications: H3R17me1 H3K18me2, binder concentration: 50 nM",0.00837 ± 0.00068
same,peptide microarray binding signal,"[1]; peptide modifications: H3R17me1 H3K18me2, binder concentration: 500 nM",0.0122 ± 0.0013
same,peptide microarray binding signal,"[2]; peptide modifications: H3R17me1 H3K18me2, binder concentration: 10 nM",0.0167 ± 0.002
same,peptide microarray binding signal,"[2]; peptide modifications: H3R17me1 H3K18me2, binder concentration: 100 nM",0.0345 ± 0.0088
same,peptide microarray binding signal,[3]; [19],0.0126 ± 0.0083
same,peptide microarray binding signal,[3]; [20],0.0135 ± 0.01
same,peptide microarray binding signal,[4]; [19],0.00181 ± 0.00018
same,peptide microarray binding signal,[4]; [20],0.001557 ± 1.5e-05
TGGKAPRKQLATK [H3 11-23 T G G K A P Rcit Kme Q L A T K],peptide microarray binding signal,"[1]; peptide modifications: H3R17cit H3K18me1, binder concentration: 50 nM",0.00524 ± 6.5e-05
same,peptide microarray binding signal,"[1]; peptide modifications: H3R17cit H3K18me1, binder concentration: 500 nM",0.009239 ± 4.5e-05
same,peptide microarray binding signal,"[2]; peptide modifications: H3R17cit H3K18me1, binder concentration: 10 nM",0.00382 ± 0.00016
same,peptide microarray binding signal,"[2]; peptide modifications: H3R17cit H3K18me1, binder concentration: 100 nM",0.014 ± 0.0031
same,peptide microarray binding signal,[3]; [21],0.00383 ± 0.00052
same,peptide microarray binding signal,[3]; [22],0.0028 ± 0.00018
same,peptide microarray binding signal,[4]; [21],0.000846 ± 5.8e-05
same,peptide microarray binding signal,[4]; [22],0.000807
TGGKAPRKQLATK [H3 11-23 T G G K A P Rcit Kme2 Q L A T K],peptide microarray binding signal,"[1]; peptide modifications: H3R17cit H3K18me2, binder concentration: 50 nM",0.00542 ± 6.7e-05
same,peptide microarray binding signal,"[1]; peptide modifications: H3R17cit H3K18me2, binder concentration: 500 nM",0.0117 ± 0.00022
same,peptide microarray binding signal,"[2]; peptide modifications: H3R17cit H3K18me2, binder concentration: 10 nM",0.00806 ± 0.00083
same,peptide microarray binding signal,"[2]; peptide modifications: H3R17cit H3K18me2, binder concentration: 100 nM",0.0217 ± 0.0032
same,peptide microarray binding signal,[3]; [23],0.0091 ± 0.0018
same,peptide microarray binding signal,[3]; [24],0.00548 ± 0.00043
same,peptide microarray binding signal,[4]; [23],0.000921 ± 7.2e-05
same,peptide microarray binding signal,[4]; [24],0.000865 ± 2.4e-05
